Results as given in the supplement of paper PMC12340641.
Counter-ions that a name gives are not always drawn.

The compounds below were run on HEK293FT dCK*-only (assay: relative growth in counter assay (no AraC = 100%, AraC + DMSO = 0%); higher = more growth rescue independent of IKZF1). Conditions: compound concentration: 5 uM; AraC concentration: 0.3 uM; overnight pretreatment + 4 days AraC.
Procedure, shortened: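 HEK293FT cells carrying only an engineered kinase construct were plated at 300 per well (384-well) and given 5 μM compound 2 h later. Following overnight at 37 °C, a nucleoside suicide substrate (0.3 μM) plus medium was added for 4 days. Hoechst 33342-stained nuclei were imaged and counted on day 5, with 100% assigned to wells without suicide substrate and 0% to substrate plus vehicle on each plate.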

Structure (SMILES)	relative growth in counter assay
CSc1ccc2c(c1)N(CCC1CCCCN1C)c1ccccc1S2 (stereo not drawn) [Thioridazine HCl]	-2.48%
c1cncc(CN2CCC(n3ncc4c(N5CCOCC5)nc(-c5ccc6[nH]ccc6c5)nc43)CC2)c1	-26.4%
CCN(CC)CCNc1ccc(CO)c2sc3ccccc3c(=O)c12 [Hycanthone]	-31.9%
C[C@H](NCc1ccc(OCc2ccccc2F)cc1)C(N)=O [priralfinamide]	-0.94%
CCC1(O)CC2CN(CCc3c([nH]c4ccccc34)[C@@](C(=O)OC)(c3cc4c(cc3OC)N(C=O)C3[C@]45CCN4CC=C[C@@](CC)([C@@H](OC(C)=O)[C@]3(O)C(=O)OC)[C@H]45)C2)C1 (stereo partly drawn) [Vincristine sulfate]	-33.7%
C=C1CCC2[C@](C)(CO)[C@H](O)CC[C@@]2(C)[C@@H]1C/C=C1/C(=O)OC[C@H]1O (stereo partly drawn) [Andrographolide]	-20.8%
CC(C)/N=c1/cc2n(-c3ccc(Cl)cc3)c3ccccc3nc-2cc1Nc1ccc(Cl)cc1 [Clofazimine]	3.02%
NC(=O)N/N=C/c1ccc(Oc2ccc(F)cc2)cc1	2.45%
CCCCCNC(=N)N/N=C/c1c[nH]c2ccc(OC)cc12	-5.1%
CCN(CC)CCOc1ccccc1C(=O)CCc1ccccc1 [etafenone]	2.17%
Oc1cc(O)cc(/C=C/c2ccc(O)c(O)c2)c1 [piceatannol]	-9.71%
CCOc1ccc2nc3cc(N)ccc3c(N)c2c1	-23.6%
Nc1ccc(/N=N/c2ccccc2)c(N)n1	-3.22%
CCOC(=O)Nc1ccc2c(c1)N(C(=O)CCN1CCOCC1)c1ccccc1S2 [moracizine]	-9.21%
O=C1c2ccccc2-c2n[nH]c3cccc1c23 [pyrazolanthrone]	-9.29%
CO[C@H]1C[C@@H]2CC[C@@H](C)[C@@](O)(O2)C(=O)C(=O)N2CCCC[C@H]2C(=O)O[C@H]([C@H](C)C[C@@H]2CC[C@@H](O)[C@H](OC)C2)CC(=O)[C@H](C)/C=C(\C)[C@@H](O)[C@@H](OC)C(=O)[C@H](C)C[C@H](C)/C=C/C=C/C=C/1C [Rapamycin]	-20.8%
O=C(Nc1cccc(C(F)(F)F)c1)Nc1ccc(Br)cc1-c1nnn[nH]1	-0.22%
CC[C@]1(O)C[C@H]2CN(CCc3c([nH]c4ccccc34)[C@@](C(=O)OC)(c3cc4c(cc3OC)N(C=O)[C@H]3[C@@](O)(C(=O)OC)[C@H](OC(C)=O)[C@]5(CC)C=CCN6CC[C@]43[C@@H]65)C2)C1 [Vincristine Sulfate]	-33.5%
OCCCNc1cc(-c2ccnc(Nc3cccc(Cl)c3)n2)ccn1	-34.4%

Structure (SMILES)	relative growth in counter assay
Clc1ccc(COC(Cn2ccnc2)c2ccc(Cl)cc2Cl)cc1 (stereo not drawn)	1.65%
CC(C)(C)c1ccc(-c2nc3ccccc3[nH]2)cc1	3.59%
C(=C\c1ccccc1)/CN1CCN(C(c2ccccc2)c2ccccc2)CC1	-3.15%
Clc1ccc(C(Cn2ccnc2)OCc2csc3c(Cl)cccc23)c(Cl)c1 (stereo not drawn) [Sertaconazole nitrate]	-1.47%
CCCCC1OC(=O)c2ccccc21 (stereo not drawn) [Butylphthalide]	1.67%
COC1CCN(c2cccc(-c3cc(NC(C)=O)nc(-n4nc(C)cc4C)n3)n2)CC1	7.56%
O=C1[C@H]2CCCC[C@H]2C(=O)N1CCCCN1CCN(c2nsc3ccccc23)CC1 [Perospirone]	19.5%
S=C=Nc1ccc(N=C=S)cc1	3.25%
CC[C@H](CO)Nc1nc(Nc2cccc(-c3ccccn3)c2)c2ncn(C(C)C)c2n1	-0.26%
OCCN1CCN(CCCN2c3ccccc3Sc3ccc(C(F)(F)F)cc32)CC1 [Fluphenazine  HCl]	15.7%
Oc1c(Br)cc(Br)c2cccnc12	-4.45%
CCc1nc(N)nc(N)c1-c1ccc(Cl)cc1	3.95%
C[C@@H]1CC(=O)c2c(ccc3c2C(=O)c2cccc(O)c2C3=O)C1 [ochromycinone]	6.7%
COc1cc(NS(=O)(=O)c2ccc(N)cc2)nc(OC)n1	-0.83%
CC(=O)N(OCc1ccccc1)[C@@H]1c2cc(C#N)ccc2OC(C)(C)[C@H]1O	4.48%
CCc1c2c(nc3ccc(OC(=O)N4CCC(N5CCCCC5)CC4)cc13)-c1cc3c(c(=O)n1C2)COC(=O)[C@]3(O)CC [Irinotecan HCl]	-35.4%
CC1(C)Oc2ccc(C#N)cc2[C@@H](N2CCCC2=O)[C@@H]1O.CC1(C)Oc2ccc(C#N)cc2[C@H](N2CCCC2=O)[C@H]1O [levcromakalim]	4.22%
Cc1ccc(-c2ccc(C)cn2)nc1 [abametapir]	4.64%
CCCNC(=O)NS(=O)(=O)c1ccc(Cl)cc1	-2.41%
